Data published in PubChem BioAssay (EPA / NIEHS).
Some compounds were tested as several samples or in several runs, with calls that do not always agree. Activity calls are given as the source filed them. Rule for the calls: active = hit-call score of the fitted dose curve at least 0.9, where 1 is the maximum; inactive = score below 0.9.

Test: ATG_RORE_CIS: Attagene CIS-FACTORIAL HepG2 Assay for human RAR-related Orphan Receptor Element (RORE) (AID 2282959)
Conditions: HepG2 Attagene cis-factorial RORE reporter, mRNA; actives raise or lower the signal
Procedure: ATG_CIS is a cell-based, multiplexed-readout assay that uses HepG2, a human liver cell line, with measurements taken at 24 hours after chemical dosing in a 24-well plate.ATG_RORE_CIS is one of 52 assay component(s) measured or calculated from the ATG_CIS assay. It is designed to make measurements of mRNA induction, a form of inducible reporter, as detected with fluorescence intensity signals by Reverse transcription polymerase chain reaction (RT-PCR) and Capillary electrophoresis technology.Data from the assay component ATG_RORE_CIS was analyzed into 1 assay endpoint. This assay endpoint, ATG_RORE_CIS, was analyzed with bidirectional fitting relative to DMSO as the negative control and baseline of activity. Using a type of inducible reporter, measures of mRNA for gain or loss-of-signal activity can be used to understand the reporter gene at the transcription factor-level as they relate to the gene RORA and RORB and RORC. Furthermore, this assay endpoint can be referred to as a primary readout, because this assay has produced multiple assay endpoints where this one serves a reporter gene function. To generalize the intended target to other relatable targets, this assay endpoint is annotated to the nuclear receptor intended target family, where the subfamily is orphan.
Human liver HepG2 cells are transiently transfected with multiple reporter transcription units (MRTUs) in 6-well plates using FuGene 6 reagent (Roche; 3 ml FuGene/1 mg DNA). The MRTU constructs are regulated by a cis-regulating element (promoter). […] A major difference between the CIS and TRANS system is that in CIS activities of endogenous TFs are measured, whereas the TRANS assay evaluates changes in activities of exogenous, chimeric NR-Gal4 proteins. […] At the end of 24 hour incubation, total RNA was isolated using TriZol reagent (Invitrogen). The isolated RNA is then reverse-transcribed using oligo(dT) primer and Mo-MLV reverse transcriptase (Invitrogen) with DNAse I (Ambion) treatment for 30 min. The one-tenth of the produced cDNA was amplified by PCR using Taq DNA polymerase (Invitrogen) and two reporter sequence-specific primers. The PCR products were fluorescently labeled by primer extension with 6-arboxyfluorescein (6-FAM) 5'-labeled reporter sequence-specific primer (2 min at 95 C, 20 s at 68 C and 10 min at 72 C) and these products were digested with 5U of HpaI (New England Biolabs) for 2h at 37 C. The fragments were purified using Qiaquick PCR columns (Qiagen), analyzed on an ABI 3130xL genetic analyzer (Applied Biosystems) with peak positions identified by using a set of X-rhodamine (ROX)-labeled MapMarker1000 molecular weight standards (BioVentures). The raw capillary electrophoresis data was processed using Attagraph software (Attagene).
For `CC(=O)S[C@@H]1CC2=CC(=O)CC[C@]2(C)[C@H]2CC[C@@]3(C)[C@@H](CC[C@@]34CCC(=O)O4)[C@H]12`, the outcome was “inactive”.
With `CSC(=O)c1cccc2nnsc12` the outcome was “inactive”.
With `COC(=O)c1ccccc1C(=O)O` the outcome was “inactive”.
In the case of `CCOC(=O)c1ccc(O)cc1`, the outcome was “inactive” and the AC50 was 57.3 µM (active).
In the case of `O=C(O)C1(C(=O)Nc2ccc(Cl)cc2Cl)CC1`, the outcome was “inactive”.
With `O=C(Nc1ccc([N+](=O)[O-])cc1Cl)c1cc(Cl)ccc1O` the AC50 was 1.19 µM (active).
In the case of `COC(=O)CSc1cc(N=c2sc(=O)n3n2CCCC3)c(F)cc1Cl`, the outcome was “inactive”.
With `CCCOC(=O)NCCCN(C)C` the outcome was “inactive”.
In the case of `CN(C)C(=O)Nc1ccc(Cl)c(Cl)c1`, the outcome was “inactive” and the AC50 was 100 µM (active).
With `CCCN(CCC)C(=O)SCC` the outcome was “inactive”.
In the case of `C=CCOC(Cn1ccnc1)c1ccc(Cl)cc1Cl` (stereo not given), the outcome was “inactive”.
For `CCCCCOC(=O)COc1cc(N2C(=O)C3=C(CCCC3)C2=O)c(F)cc1Cl`, the outcome was “inactive”.
With `O=C(c1ccc(O)cc1O)c1ccc(O)cc1O` the outcome was “inactive”.
For `c1ccc2[nH]c(-c3cscn3)nc2c1`, the outcome was “inactive”.
With `N[C@@H](Cc1cc(I)c(Oc2ccc(O)c(I)c2)c(I)c1)C(=O)O` the outcome was “inactive”.
With `COCCO` the outcome was “inactive”.
With `OB(O)O` the outcome was “inactive”.
In the case of `CCCCOCCOCCOCc1cc2c(cc1CCC)OCO2`, the outcome was “inactive”.
With `CCCCC(CC)COC(=O)c1ccccc1C(=O)O` (stereo not given) the outcome was “inactive”.
With `S=C([S-])NCCNC(=S)[S-].[Mn+2]` the outcome was “inactive”.
With `CCC(C)OC(=O)N1CCCCC1CCO` (stereo not given) the outcome was “inactive”.
With `N#CSCSc1nc2ccccc2s1` the outcome was “inactive”.
For `CCSC(=O)N(CC(C)C)CC(C)C`, the outcome was “inactive”.
With `CCCCCCC(C)OC(=O)COc1nc(F)c(Cl)c(N)c1Cl` (stereo not given) the outcome was “inactive”.
For `COC(=O)c1ccc(CNS(C)(=O)=O)cc1S(=O)(=O)NC(=O)Nc1nc(OC)cc(OC)n1`, the outcome was “inactive”.
With `C[C@]12CC[C@@H]3c4ccc(O)cc4C[C@@H](CCCCCCCCCS(=O)CCCC(F)(F)C(F)(F)F)[C@H]3[C@@H]1CC[C@@H]2O` (stereo not given in full) the outcome was “inactive”.
With `C#C[C@]1(O)CC[C@H]2[C@@H]3CCC4=CC(=O)CC[C@@H]4[C@H]3CC[C@@]21CC` the outcome was “inactive”.
With `CCOC(=O)C(C)Oc1ccc(Oc2cnc3cc(Cl)ccc3n2)cc1` (stereo not given) the outcome was “inactive”.
For `COC(=O)c1c(Cl)nn(C)c1S(=O)(=O)NC(=O)Nc1nc(OC)cc(OC)n1`, the outcome was “inactive”.
For `Cc1nn(C)c(Oc2ccccc2)c1C=NOCc1ccc(C(=O)OC(C)(C)C)cc1`, the outcome was “inactive”.
With `CCC(O)=C1C(=O)CC(C(=O)O)CC1=O` (stereo not given) the outcome was “inactive”.
With `COC(=O)c1ccc(I)cc1S(=O)(=O)NC(=O)Nc1nc(C)nc(OC)n1` the outcome was “inactive”.
With `S=C(S)NCCNC(=S)S.[Mn+2].[S-]C([S-])=NCCN=C([S-])[S-].[Zn+2]` the AC50 was 19.6 µM (active) and the outcome was “inactive”.
With `C#CCOC(=O)[C@@H](C)Oc1ccc(Oc2ncc(Cl)cc2F)cc1` the outcome was “inactive”.
For `CCCCC(CC)CN1C(=O)C2C3C=CC(C3)C2C1=O` (stereo not given), the AC50 was 34 µM (active).
For `O=C(c1ccccc1)C1CCCCC1`, the outcome was “inactive”.
In the case of `COc1nc(C)nc(NC(=O)NS(=O)(=O)c2ccccc2OCCCl)n1`, the outcome was “inactive”.
